# Reference: PubChem BioAssay (NCI)
# Compounds without any hit were thinned out: in the full panel of roughly 83,000, 20% have a hit.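 Cells were grown in 96-well plates and exposed to the test compound at a single concentration for 48 hours; results are reported as percent growth, with values below 10 considered active.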 Values without a mark were called inactive.
# System: COLO 205 colon
# Test: NCI-60 one-dose screen, 48 h (100 = growth as untreated, 0 = no growth, -100 = all killed)
# Conditions: 10 µM unless noted
row,SMILES,growth [%]
1,CCN(C(=O)c1cc2ncccc2[nH]1)[C@H]1CCC[C@@H](NCc2cccc(F)c2)C1,18.7
2,COc1ccc(/C=C/C(=O)/C=C/c2cc3ccc(Cl)cc3[nH]c2=O)cc1,90.5
3,CCc1c(C(=O)Nc2ccc3ccccc3c2)[nH]c(C)c1C(C)=O,111
4,Cc1cnc(NC(=O)C(Cc2ccccc2)NC(=O)c2ccccc2)s1 (stereo unspecified),91.9
5,O=C1Nc2ccc(Br)cc2C1=N/C=c1\[nH]c(=O)/c(=C/c2ccc(Cl)cc2)s1,102
6,CC/C(=C(\c1ccc(O)cc1)c1ccc(OCCN(C)CCN(C)C(=O)CCC(=O)c2c(C)[nH]c(/C=C3\N=C(c4ccc[nH]4)C=C3OC)c2C)cc1)c1ccccc1,89.8
